Experimental data published in PubChem BioAssay.
Several values for one entry are separate records, joined by “and”; a condition that tells them apart may be missing. Equal entries are not always repeated. Activity calls are given as the source filed them.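 How the source made its calls, unless noted: active means normalized viability below 100% at a tested concentration; inactive means the rest.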

What was measured:
[1] = signal quenchers or enhancers, Cy5 substrate/SSB – biochemical, NIH Clinical Collection, E. coli SSB, artefact control for HCV NS3 helicase inhibitor project (AID 743268; call rule not given here); details: Cy5-oligo bound E. coli SSB, fluorescence interference
[2] = system: Hepatitis C virus NS3 helicase; experiment: blockers of NS3h binding to DNA – biochemical, fluorescence polarization, NIH Clinical Collection, primary screen (AID 743270; call rule not given here); details: NS3 helicase binding to Cy5-dT15 DNA, stronger effect = higher value, concentration not given here
[3] = target: Single-stranded DNA-binding protein (Escherichia coli (strain K12)) (UniProt P0AGE0); experiment: SSB-ssDNA binding inhibitors – biochemical, fluorescence polarization, NIH Clinical Collection, counter-screen for HCV NS3 helicase inhibitor project (AID 743271; in the data active means inhibition above about 28%); details: E. coli SSB-DNA binding, stronger effect = higher value, concentration not given here
[4] = compounds distorting NS3 helicase fluorescence signal – biochemical, NIH Clinical Collection, artefact control for HCV NS3 helicase inhibitor project (AID 743272; call rule not given here;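 further: HCV NS3 helicase with a Cy5 labelled single stranded DNA probe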); details: fluorescence interference counterscreen, HCV NS3 helicase assay; stronger effect = lower value
[5] = target: 6-phosphogluconate dehydrogenase, decarboxylating (Homo sapiens) (UniProt P52209); experiment: inhibition of human phosphogluconate dehydrogenase – biochemical, recombinant enzyme, NADPH absorbance, primary screen (AID 1159550;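 active means at least 20% inhibition of 6-phosphogluconate dehydrogenase activity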); details: recombinant 6PGD, NADPH absorbance 341 nm; at 10 µM; stronger effect = higher value
[6] = modulation of C. elegans fzo-1 (AID 1259413; call rule not given here;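 further: fzo-1 mutant C. elegans worms in liquid wells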); details: C. elegans fzo-1 modulator screen, mean read-out; stronger effect = higher value
[7] = EMT-state selective cytotoxicity in co-culture – imaging, PC-3E GFP, TEM4-18 mCherry, primary screen (AID 1345086;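 active means compounds killing one labelled cell type while sparing the other, by normalised counts and ratio limits, not self-fluorescent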;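 further: cells exposed to compound for 72 h before imaging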;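 on red/green cell ratio (normalised): normalised mesenchymal count divided by normalised epithelial count so high means epithelial killing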); details: PC-3E GFP / TEM4-18 mCherry co-culture, imaging cell counts, at 1 µM
[8] = drug combination growth inhibition, ovarian cancer – cell-based, oncology-focused library, rucaparib conditional, profiling panel (AID 1508598); details: patient-derived ovarian cancer cells, CellTiter-Glo viability, 144 h, stronger effect = lower value
[9] = target: NAD(+) hydrolase SARM1 (Homo sapiens) (UniProt Q6SZW1); experiment: blocking NAD cleavage by SARM1 SAM-TIR – cell lysate, NAD-Glo luminescence (AID 1508614;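 active means compound whose remaining NAD level is above about 45 nM, limit read from the data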); details: SAM-TIR HEK293T lysate NADase, at 1 µM, stronger effect = higher value
[10] = target: Mitogen-activated protein kinase 7 (Homo sapiens) (UniProt Q13164); experiment: Gal4-ERK5 driven luciferase induction – cell-based, HTS, primary screen (AID 1508626;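 active means luciferase signal above three times the same-plate solvent-only control wells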;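 further: luciferase driven by Gal4-ERK5 fusion binding five Gal4 sites before minimal TATA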); details: HeLa Gal4-ERK5 transactivation, 18 h, at 5 µM, stronger effect = higher value
[11] = galactose survival enhancers in mitochondrial complex I cybrids – cell-based, galactose medium, ATP luminescence, primary screen (AID 1645843;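 active means z-score of at least 1.8 in each of two replicates, scored against plate mean and spread of sample wells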;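 further: positive z means more ATP and so rescue of galactose-driven cybrid death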); details: complex I mutant cybrid cells, 72 h, stronger effect = higher value
F380Y = experiment: BK channel mutant inhibitors and activators – cell-based, U2OS BacMam, thallium flux, beta subunits, selectivity assay, profiling panel (AID 1259406;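 active means thallium flux through the channel raised or lowered by more than 3 SD from vehicle-only wells, actives on both sides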;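 further: initial slope of Thallos dye fluorescence rise after thallium is added; log ratio against the mean of 0.3% DMSO vehicle wells on the same plate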); details: U2OS BacMam BK variants, at 30 µM
F380Y/beta2Delta = experiment: as above; details: U2OS BacMam BK variants, at 30 µM
[12] = target: Calcium-activated potassium channel subunit alpha-1 (Homo sapiens) + Leucine-rich repeat-containing protein 26 (Homo sapiens) (UniProt Q12791+Q2I0M4); experiment: as above; details: U2OS BacMam BK variants, F380Y/Slo1WT/gamma1, at 30 µM
R275C = experiment: as above; details: U2OS BacMam BK variants, at 30 µM
R275C/beta1 = experiment: as above; details: U2OS BacMam BK variants, at 30 µM
R275C/beta2Delta = experiment: as above; details: U2OS BacMam BK variants, at 30 µM
[13] = viability loss with induced miR-34 in A549 – imaging, A549 dox-inducible miR-34, nuclei and caspase counts, primary screen (AID 1347080;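 active means compounds whose cell count with miR-34 switched on is under 0.7 times the count with it off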); details: A549 miR-34 inducible, Hoechst nuclei count, 48 h
[14] = MELAS cybrid and Rieske KO viability enhancers – cell-based, MELAS cybrids, Rieske KO mouse fibroblasts, CellTiter-Glo, primary screen (AID 1508586;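 active means mean z-score across replicates of 1.96 or higher in either the MELAS or the Rieske mutant cell line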;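 further: z relative to plate mean and SD of compound and empty wells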); details: low glucose

Chain of Mitogen-activated protein kinase 7 (Homo sapiens) (Q13164 whole entry, looked up, the tested form may be a part): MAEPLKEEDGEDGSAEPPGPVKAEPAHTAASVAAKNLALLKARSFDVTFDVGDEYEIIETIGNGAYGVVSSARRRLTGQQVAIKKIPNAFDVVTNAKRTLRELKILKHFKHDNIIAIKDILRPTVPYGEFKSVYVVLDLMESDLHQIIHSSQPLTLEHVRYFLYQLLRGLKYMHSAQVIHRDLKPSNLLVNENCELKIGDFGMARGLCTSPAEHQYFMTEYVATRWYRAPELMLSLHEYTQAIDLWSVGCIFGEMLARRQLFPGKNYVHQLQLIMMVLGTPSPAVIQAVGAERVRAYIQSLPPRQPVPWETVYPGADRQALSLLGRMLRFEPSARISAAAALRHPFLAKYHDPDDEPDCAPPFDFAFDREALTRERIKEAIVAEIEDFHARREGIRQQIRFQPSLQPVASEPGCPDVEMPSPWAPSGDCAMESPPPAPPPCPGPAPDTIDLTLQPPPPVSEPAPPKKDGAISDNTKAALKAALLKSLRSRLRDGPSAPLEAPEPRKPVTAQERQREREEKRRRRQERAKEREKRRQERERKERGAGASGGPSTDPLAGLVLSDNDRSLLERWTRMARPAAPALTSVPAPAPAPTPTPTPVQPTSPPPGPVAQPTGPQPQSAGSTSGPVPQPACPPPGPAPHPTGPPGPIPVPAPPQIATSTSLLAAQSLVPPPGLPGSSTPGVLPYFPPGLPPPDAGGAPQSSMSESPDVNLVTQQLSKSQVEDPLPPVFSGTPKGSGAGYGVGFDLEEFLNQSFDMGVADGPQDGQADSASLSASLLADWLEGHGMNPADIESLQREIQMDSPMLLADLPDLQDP
Chain of 6-phosphogluconate dehydrogenase, decarboxylating (Homo sapiens) (P52209 whole entry, looked up): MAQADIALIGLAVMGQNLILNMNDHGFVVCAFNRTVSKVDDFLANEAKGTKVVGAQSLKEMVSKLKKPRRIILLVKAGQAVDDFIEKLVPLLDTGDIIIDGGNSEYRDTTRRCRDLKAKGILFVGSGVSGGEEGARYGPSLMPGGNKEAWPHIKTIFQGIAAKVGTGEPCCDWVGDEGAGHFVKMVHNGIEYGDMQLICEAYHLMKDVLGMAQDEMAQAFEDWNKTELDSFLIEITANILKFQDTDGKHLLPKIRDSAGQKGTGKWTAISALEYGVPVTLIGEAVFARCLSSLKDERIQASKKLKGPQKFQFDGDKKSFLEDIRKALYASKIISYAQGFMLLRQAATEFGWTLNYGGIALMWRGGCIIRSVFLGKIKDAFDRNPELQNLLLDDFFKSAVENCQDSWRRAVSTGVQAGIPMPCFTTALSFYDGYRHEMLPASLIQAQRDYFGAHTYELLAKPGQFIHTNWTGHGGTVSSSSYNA
Chain of Calcium-activated potassium channel subunit alpha-1 (Homo sapiens) + Leucine-rich repeat-containing protein 26 (Homo sapiens) (Q2I0M4 whole entry, looked up, one chain of several): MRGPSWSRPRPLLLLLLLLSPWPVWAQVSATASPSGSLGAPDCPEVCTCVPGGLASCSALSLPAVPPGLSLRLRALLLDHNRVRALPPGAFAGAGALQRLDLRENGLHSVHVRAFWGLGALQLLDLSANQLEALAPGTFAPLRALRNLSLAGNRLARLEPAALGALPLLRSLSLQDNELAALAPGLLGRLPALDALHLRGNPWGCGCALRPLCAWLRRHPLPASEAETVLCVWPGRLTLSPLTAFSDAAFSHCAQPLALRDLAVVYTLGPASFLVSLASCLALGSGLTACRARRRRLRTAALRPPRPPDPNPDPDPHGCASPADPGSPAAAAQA
Chain of NAD(+) hydrolase SARM1 (Homo sapiens) (Q6SZW1 whole entry, looked up, the tested form may be a part): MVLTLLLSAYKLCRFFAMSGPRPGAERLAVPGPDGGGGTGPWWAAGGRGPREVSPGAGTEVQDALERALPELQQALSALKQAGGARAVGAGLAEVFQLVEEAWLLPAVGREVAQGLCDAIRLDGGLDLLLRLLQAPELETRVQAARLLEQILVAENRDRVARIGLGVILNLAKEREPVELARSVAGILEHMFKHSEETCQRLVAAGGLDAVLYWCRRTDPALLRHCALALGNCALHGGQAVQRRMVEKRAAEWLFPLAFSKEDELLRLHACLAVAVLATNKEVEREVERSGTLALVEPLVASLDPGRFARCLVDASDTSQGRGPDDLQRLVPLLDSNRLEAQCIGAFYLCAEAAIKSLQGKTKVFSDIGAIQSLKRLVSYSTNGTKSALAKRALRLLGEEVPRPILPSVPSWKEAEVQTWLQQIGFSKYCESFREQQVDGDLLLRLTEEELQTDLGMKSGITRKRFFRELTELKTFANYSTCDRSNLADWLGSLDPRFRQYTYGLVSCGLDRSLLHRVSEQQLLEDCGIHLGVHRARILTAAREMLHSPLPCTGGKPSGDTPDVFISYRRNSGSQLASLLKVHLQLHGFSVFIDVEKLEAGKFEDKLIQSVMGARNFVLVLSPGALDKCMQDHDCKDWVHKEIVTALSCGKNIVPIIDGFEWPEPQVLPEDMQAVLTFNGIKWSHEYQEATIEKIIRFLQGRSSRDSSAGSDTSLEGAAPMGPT

CCc1ccc(CCOc2ccc(CC3SC(=O)NC3=O)cc2)nc1 (centres undefined)
inactive: fluorescence ratio [1] 1.03 | inhibition [2] 0.4% | inhibition [3] 3.75% | fluorescence ratio [4] 0.9 | inhibition [5] 6.81% | mean signal [6] 259 | red/green cell ratio (normalised) ([7]; actives lie on both sides, counts scaled to control wells, 1 = unselective) 1.07 | viability ([8]; at 0.000305 µM, OCI-C5x cells, with rucaparib 10 µM, 100% = cells with rucaparib alone) 119% | viability ([8]; at 0.000305 µM, OCI-C5x cells, without rucaparib) 118% | viability ([8]; at 0.00122 µM, OCI-C5x cells, with rucaparib 10 µM, 100% = cells with rucaparib alone) 120% | viability ([8]; at 0.00122 µM, OCI-C5x cells, without rucaparib) 116% | viability ([8]; at 0.00122 µM, OCI-P5x cells, without rucaparib) 100% | viability ([8]; at 0.00488 µM, OCI-C5x cells, with rucaparib 10 µM, 100% = cells with rucaparib alone) 108% | viability ([8]; at 0.00488 µM, OCI-C5x cells, without rucaparib) 126% | viability ([8]; at 0.00488 µM, OCI-P5x cells, with rucaparib 20 µM, 100% = cells with rucaparib alone) 102% | viability ([8]; at 0.00488 µM, OCI-P5x cells, without rucaparib) 105% | viability ([8]; at 0.0195 µM, OCI-C5x cells, with rucaparib 10 µM, 100% = cells with rucaparib alone) 120% | viability ([8]; at 0.0195 µM, OCI-C5x cells, without rucaparib) 126% | viability ([8]; at 0.0195 µM, OCI-P5x cells, with rucaparib 20 µM, 100% = cells with rucaparib alone) 105% | viability ([8]; at 0.0195 µM, OCI-P5x cells, without rucaparib) 104% | viability ([8]; at 0.0781 µM, OCI-C5x cells, with rucaparib 10 µM, 100% = cells with rucaparib alone) 124% | viability ([8]; at 0.0781 µM, OCI-C5x cells, without rucaparib) 113% | viability ([8]; at 0.0781 µM, OCI-P5x cells, with rucaparib 20 µM, 100% = cells with rucaparib alone) 101% | viability ([8]; at 0.0781 µM, OCI-P5x cells, without rucaparib) 110% | viability ([8]; at 0.313 µM, OCI-C5x cells, with rucaparib 10 µM, 100% = cells with rucaparib alone) 105% | viability ([8]; at 0.313 µM, OCI-C5x cells, without rucaparib) 115% | viability ([8]; at 0.313 µM, OCI-P5x cells, with rucaparib 20 µM, 100% = cells with rucaparib alone) 103% | viability ([8]; at 0.313 µM, OCI-P5x cells, without rucaparib) 113% | viability ([8]; at 1.25 µM, OCI-C5x cells, with rucaparib 10 µM, 100% = cells with rucaparib alone) 111% | viability ([8]; at 1.25 µM, OCI-C5x cells, without rucaparib) 123% | viability ([8]; at 1.25 µM, OCI-P5x cells, with rucaparib 20 µM, 100% = cells with rucaparib alone) 104% | viability ([8]; at 1.25 µM, OCI-P5x cells, without rucaparib) 118% | viability ([8]; at 5 µM, OCI-C5x cells, with rucaparib 10 µM, 100% = cells with rucaparib alone) 105% | viability ([8]; at 5 µM, OCI-C5x cells, without rucaparib) 123% | viability ([8]; at 5 µM, OCI-P5x cells, with rucaparib 20 µM, 100% = cells with rucaparib alone) 103% | viability ([8]; at 5 µM, OCI-P5x cells, without rucaparib) 111% | remaining NAD [9] 10 nM | luciferase signal [10] 48 AU | z-score [11] 0.365 and 1.53 | log fold change Tl+ flux (F380Y) 0.00439 | log fold change Tl+ flux (F380Y/beta2Delta) 0.0296 | log fold change Tl+ flux [12] 0.0101 | log fold change Tl+ flux (R275C) -0.057 | log fold change Tl+ flux (R275C/beta1) -0.028 | log fold change Tl+ flux (R275C/beta2Delta) -0.0196
active: viability ([8]; at 0.000305 µM, OCI-P5x cells, with rucaparib 20 µM, 100% = cells with rucaparib alone) 88.4% | viability ([8]; at 0.000305 µM, OCI-P5x cells, without rucaparib) 95.9% | viability ([8]; at 0.00122 µM, OCI-P5x cells, with rucaparib 20 µM, 100% = cells with rucaparib alone) 97.3%
1.27: normalised cell number ([7]; measured here: mesenchymal TEM4-18 mCherry cell survival)
1.18: normalised cell number ([7]; measured here: epithelial PC-3E GFP cell survival)

O=c1ccc2ccc(O)c(O)c2o1
0.783: z-score ([14]; Rieske KO mouse fibroblast survival, CellTiter-Glo 72 h)
inactive: inhibition [5] 2.02% | fold change ([13]; stronger effect = lower value, cell number ratio, induced over uninduced) 0.898 and 0.94 | z-score ([14]; MELAS cybrid survival, CellTiter-Glo 48 h, stronger effect = higher value) -0.407 | luciferase signal [10] 64 AU | z-score [11] -0.93
1.4 and 0.597: fold change ([13]; measured here: relative caspase fold change +Dox/-Dox)
8840 and 10800: cell count ([13]; measured here: total cells without miR-34 induction)
7930 and 10100: cell count ([13]; measured here: total cells with miR-34 induction, stronger effect = lower value)
